# ± gives the standard deviation.
# Key:
# [1] = test system: MILI (PIWIL2) piRISC loaded with piRNA #1 (26 nt); assay: pre-steady-state target cleavage rate (min^-1); guide: piRNA #1 5'p-UGAGGUAGUAGGUUGUAUAGUAUCCA; higher = faster piRNA-guided slicing of the target; conditions: auxiliary factor: 500 nM mouse GTSF1;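 further: 1 nM active piRISC with 0.1 nM target library at 33 °C single turnover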
# How it was run: (§1)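 At 33 °C in HEPES–potassium acetate buffer, a transcribed, DNA-blocked target RNA library […] was exposed for 0–8 or 0–960 min to 1 nM active affinity-purified piRISC carrying a single synthetic guide, with or without 500 nM GTSF1 partner protein. Uncleaved targets were sequenced and normalised to depth and to weakly complementary targets. With three trials pooled and k3 capped at 0.0001 min^-1, a burst-and-steady-state fit produced the pre-steady-state cleavage rate.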
# [2] = test system: EfPiwi piRISC loaded with piRNA #1 (26 nt); assay: pre-steady-state target cleavage rate (min^-1); auxiliary factor: 500 nM Ephydatia muelleri Gtsf1; guide: piRNA #1 5'p-UGAGGUAGUAGGUUGUAUAGUAUCCA; MIWI and MILI are mouse PIWI proteins and EfPiwi is from a freshwater sponge; tags in brackets are library labels; higher = faster piRNA-guided slicing of the target
# How it was run: as §1
Sequence,pre-steady-state target cleavage rate [1],pre-steady-state target cleavage rate [2]
GGAGUGGAUACUAUACAACCUACUGACCUCA,0.0789 ± 0.011,0.00401 ± 0.0014
GGAGUGGAUAGUAUACAACCUACUACCACA,0.0277 ± 0.0092,0.00327 ± 0.0018
GGAGACCUUACCAUACAACCUACUACCUCA,0.134 ± 0.02,0.0112 ± 0.0056
GGAGAGCAUACUAUACAACCUACAACCUCA,0.133 ± 0.015,0.0026 ± 0.0017
GGAGAGGAUACUAUACAACCUACAUACCUCA,0.123 ± 0.012,0.00353 ± 0.0021
GGAGAGGUUACUUUACAACCUACUACCUCA,0.175 ± 0.01,0.00375 ± 0.0031
GGAGACCAUACUAUACAACCCACUACCUCA,0.0223 ± 0.0041,0.0058 ± 0.0024
GGAGACGAUACUAUACAUCCUACUACCUGA,0.237 ± 0.031,0.00464 ± 0.0014
GGAGUGGAUAGUAUACAACCAACUACCUCA,0.0064 ± 0.0029,0.00306 ± 0.0018
GGAGACCUAACGAUACAACCUACUACCUCA,0.257 ± 0.053,0.0136 ± 0.0071
GGAGAGGAUACUAUAGCAACCUACUACCUCA,0.129 ± 0.012,0.0429 ± 0.019
GGAGACCUAACUUUACAACCUAGUACCUCA,0.0141 ± 0.0091,0.00417 ± 0.0038
GGAGACGAUACUUUACAACCAACUACCUCA,0.00466 ± 0.0023,0.00358 ± 0.0022
GGAGACCUUACUAUACAACGUACUUCCUCA,0.0242 ± 0.0053,0.00315 ± 0.0021
GGAGAGGAUACUAUACAACGUACUACCUCA,0.0143 ± 0.003,0.0053 ± 0.0021
GGAGUGGAUACUAUACAACCUACUACGAGA,0.0112 ± 0.004,0.00447 ± 0.0022
GGAGACGAUACUAUACAUCCAACUACCUCA,0.00801 ± 0.0028,0.00562 ± 0.0029
GGAGAGCAAACUAUACAACCUACUACCUCA,0.113 ± 0.019,0.0127 ± 0.0059
GGAGACCUUAGAAUACAACCUACUACCUCA,0.011 ± 0.004,0.00613 ± 0.0038
GGAGUGGAUACUAUUCUACCUACUACCUCA,0.19 ± 0.011,0.00571 ± 0.0035
GGAGACCUUACUGAUACAACCUACUACCUCA,0.0968 ± 0.011,0.0403 ± 0.016
GGAGACCUAACUAUACAAGCUACUACCUGA,0.235 ± 0.043,0.00345 ± 0.003
GGAGUGGAUACUUUACAACCUACUACCUCA,0.174 ± 0.0092,0.00658 ± 0.0035
GGAGACCUAUCUAAUACAACCUACUACCUCA,0.0342 ± 0.0069,0.00579 ± 0.004
GGAGACCAUACUUUACAACCUACUACCUGA,0.0887 ± 0.018,0.00591 ± 0.0031
GGAGACCUAUCUCUACAACCUACUACCUCA,0.0688 ± 0.0068,0.00937 ± 0.0045
GGAGACCUAACCAUACAACCUACUACCUCA,0.12 ± 0.072,0.0143 ± 0.0069
GGAGAGAUACUAUACAACCUACUACCUCA,0.202 ± 0.017,0.121 ± 0.054

Sequence,pre-steady-state target cleavage rate [1],pre-steady-state target cleavage rate [2]
GGAGUGCAUACUAUACAACCUACUAGCUCA,0.0656 ± 0.0098,0.00282 ± 0.0024
GGAGUGGUUUCUAUACAACCUACUACCUCA,0.148 ± 0.0079,0.00603 ± 0.0034
GGAGAGGAUACUAUACAACCCACUACCUCA,0.0214 ± 0.0051,0.00601 ± 0.0024
GGAGACCAUACUAUACAACCUUCUACCACA,0.00753 ± 0.0037,0.00301 ± 0.0027
GGAGUGGAUACUAUACAACGUACUACGUCA,0.0108 ± 0.0027,0.0036 ± 0.0015
GGAGAGGAUACUAUACAACCAUCUACCUCA,0.00516 ± 0.0022,0.0052 ± 0.002
GGAGAGGAUACUAUACAACCUUCUACCACA,0.00472 ± 0.0023,0.00468 ± 0.0021
GGAGAGGAUAGUAUACAACCUACUACCUCA,0.0476 ± 0.01,0.00608 ± 0.0032
GGAGACGAAACUAUACAACCUACUACCACA,0.219 ± 0.031,0.00352 ± 0.0032
GGAGUGGAUACAAUACAUCCUACUACCUCA,0.256 ± 0.016,0.00574 ± 0.0025
GGAGACGAAACUAUACAACCUACUAGCUCA,0.083 ± 0.025,0.00368 ± 0.0023
GGAGACCUAACUAUACAUCCUACUACCUCA,0.239 ± 0.028,0.00745 ± 0.0028
GGAGUGCAUACUAUACAACCUUCUACCUCA,0.00996 ± 0.002,0.00467 ± 0.0029
GGAGAGGAUCUAUACAACCUACUACCUCA,0.171 ± 0.013,0.00612 ± 0.0048
GGAGACGAUACUAUAGAACCUACUUCCUCA,0.0055 ± 0.0044,0.00251 ± 0.0022
GGAGUGGAAACUAUACAACGUACUACCUCA,0.0251 ± 0.0048,0.00364 ± 0.0017
GGAGACCAUACUAUACAACCUACGACCUCA,0.137 ± 0.018,0.00282 ± 0.0019
GGAGACGAUACUAUACAACCUACUACGAGA,0.11 ± 0.034,0.00501 ± 0.0017
GGAGACCAAACUAUUCAACCUACUACCUCA,0.217 ± 0.047,0.00445 ± 0.004
GGAGUGGAUACUAUUCAACGUACUACCUCA,0.0305 ± 0.004,0.00373 ± 0.0014
GGAGUGGAUACUAUACAACCUACUACCUGA,0.0915 ± 0.011,0.0069 ± 0.0028
GGAGACGAUACUAUACAUGCUACUACCUCA,0.115 ± 0.01,0.00483 ± 0.0015
GGAGAGCAUACUAUACAACCUACUACCACA,0.158 ± 0.018,0.00318 ± 0.0021
GGAGACCUAACUAUACAACCUACUACAUCA,0.0477 ± 0.014,0.0146 ± 0.0083
GGAGACGAUACUAUACAACCUAGUACCACA,0.00571 ± 0.0053,0.00488 ± 0.0029
GGAGACCAUACUAUACAACCUACUACAUCA,0.0875 ± 0.011,0.00692 ± 0.004
GGAGUGGAUACAUAACAACCUACUACCUCA,0.113 ± 0.0099,0.00683 ± 0.0044

# Source: the supplement of paper PMC10338343
